Measurements as given in article PMC7862700, “An all-to-all approach to the identification of sequence-specific readers for epigenetic DNA modifications on cytosine”.

Experiments:
Assay in all cases: DAPPL (digital affinity profiling via proximity ligation, sequencing); 10 mM Tris-HCl pH 7.5, 50 mM NaCl, 1 mM DTT, 4% glycerol, room temperature, 30 min; GST-TFs on glutathione beads, 16-mer random dsDNA library, 0.1% formaldehyde crosslink after washing; high values mean tight binding
FEV = target: T1, FEV (Homo sapiens, UniProt Q99581 1-238); conditions: protein: recombinant; tags: N-terminal GST; dsDNA, one strand shown
T1 sequence: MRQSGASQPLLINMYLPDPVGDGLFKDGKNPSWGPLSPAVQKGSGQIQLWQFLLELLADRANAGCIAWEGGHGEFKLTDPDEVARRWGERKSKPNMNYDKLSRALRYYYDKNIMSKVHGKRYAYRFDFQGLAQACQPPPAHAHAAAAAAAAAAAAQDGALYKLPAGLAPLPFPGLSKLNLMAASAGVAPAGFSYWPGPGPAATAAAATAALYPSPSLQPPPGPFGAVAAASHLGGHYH
Outline: (§1)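 After expression in yeast as GST fusions, human transcription factors were bound to glutathione beads, DNA-barcoded and mixed with a tag-only sample. The pools were incubated with 200 nmole of a 16-mer random double-stranded DNA library in Tris/NaCl/DTT/glycerol buffer (30 min, room temperature), washed and crosslinked with 0.1% formaldehyde. Proximity ligation with BsaI/T4 ligase ran for 1 h at 37 °C, before PCR amplification and sequencing on an Illumina NextSeq500. Binding signal is a hexamer's read frequency for a factor divided by its frequency for the tag-only sample.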

ETV5 = ETV5 (Homo sapiens, UniProt P41161 1-510); conditions: protein: recombinant; tags: N-terminal GST; dsDNA, one strand shown
Sequence of ETV5 (P41161 whole entry): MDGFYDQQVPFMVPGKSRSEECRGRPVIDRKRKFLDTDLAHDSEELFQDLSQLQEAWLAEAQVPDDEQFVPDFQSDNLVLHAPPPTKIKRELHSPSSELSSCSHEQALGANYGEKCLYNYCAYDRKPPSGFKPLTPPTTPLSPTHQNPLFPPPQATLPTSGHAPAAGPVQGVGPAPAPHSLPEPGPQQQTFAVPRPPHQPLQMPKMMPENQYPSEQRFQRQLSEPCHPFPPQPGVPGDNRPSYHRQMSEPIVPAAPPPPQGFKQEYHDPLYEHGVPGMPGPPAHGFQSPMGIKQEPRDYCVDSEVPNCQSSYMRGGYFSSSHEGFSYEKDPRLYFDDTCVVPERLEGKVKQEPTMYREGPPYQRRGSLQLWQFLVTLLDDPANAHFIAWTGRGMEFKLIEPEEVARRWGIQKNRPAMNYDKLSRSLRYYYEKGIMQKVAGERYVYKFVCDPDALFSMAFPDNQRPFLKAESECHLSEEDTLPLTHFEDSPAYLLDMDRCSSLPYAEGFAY
Outline: as §1

HSF1 = HSF1 (Homo sapiens, UniProt Q00613 1-529); conditions: protein: recombinant; tags: N-terminal GST; chain copies: 3; dsDNA, one strand shown
Sequence of HSF1 (Q00613 whole entry): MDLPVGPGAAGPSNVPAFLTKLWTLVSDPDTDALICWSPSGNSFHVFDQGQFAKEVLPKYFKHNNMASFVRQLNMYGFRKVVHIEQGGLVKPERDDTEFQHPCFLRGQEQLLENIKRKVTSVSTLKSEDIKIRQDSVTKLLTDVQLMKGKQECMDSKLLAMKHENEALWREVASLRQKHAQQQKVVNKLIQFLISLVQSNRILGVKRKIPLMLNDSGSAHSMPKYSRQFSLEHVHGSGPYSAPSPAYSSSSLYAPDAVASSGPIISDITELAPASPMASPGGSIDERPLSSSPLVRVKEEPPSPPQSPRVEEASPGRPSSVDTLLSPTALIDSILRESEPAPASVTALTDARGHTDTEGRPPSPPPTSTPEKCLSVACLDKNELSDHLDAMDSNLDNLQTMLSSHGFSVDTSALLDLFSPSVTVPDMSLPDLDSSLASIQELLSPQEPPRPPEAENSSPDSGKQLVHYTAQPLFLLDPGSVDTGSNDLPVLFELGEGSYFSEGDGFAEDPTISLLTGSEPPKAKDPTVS
Outline: as §1

SPIC = target: T2, SPIC (Homo sapiens, UniProt Q8N5J4 1-248); conditions: protein: recombinant; tags: N-terminal GST; dsDNA, one strand shown
T2 sequence: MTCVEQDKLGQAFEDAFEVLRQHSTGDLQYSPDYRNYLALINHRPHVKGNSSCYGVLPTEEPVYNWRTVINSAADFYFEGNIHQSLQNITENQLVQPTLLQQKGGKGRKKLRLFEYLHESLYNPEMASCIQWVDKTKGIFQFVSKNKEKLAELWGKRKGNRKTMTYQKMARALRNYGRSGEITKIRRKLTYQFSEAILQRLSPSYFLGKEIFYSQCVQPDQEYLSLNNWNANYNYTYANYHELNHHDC
Outline: as §1

ELF4 = ELF4 (Homo sapiens, UniProt Q99607 1-663); conditions: protein: recombinant; tags: N-terminal GST; dsDNA, one strand shown
Sequence of ELF4 (Q99607 whole entry): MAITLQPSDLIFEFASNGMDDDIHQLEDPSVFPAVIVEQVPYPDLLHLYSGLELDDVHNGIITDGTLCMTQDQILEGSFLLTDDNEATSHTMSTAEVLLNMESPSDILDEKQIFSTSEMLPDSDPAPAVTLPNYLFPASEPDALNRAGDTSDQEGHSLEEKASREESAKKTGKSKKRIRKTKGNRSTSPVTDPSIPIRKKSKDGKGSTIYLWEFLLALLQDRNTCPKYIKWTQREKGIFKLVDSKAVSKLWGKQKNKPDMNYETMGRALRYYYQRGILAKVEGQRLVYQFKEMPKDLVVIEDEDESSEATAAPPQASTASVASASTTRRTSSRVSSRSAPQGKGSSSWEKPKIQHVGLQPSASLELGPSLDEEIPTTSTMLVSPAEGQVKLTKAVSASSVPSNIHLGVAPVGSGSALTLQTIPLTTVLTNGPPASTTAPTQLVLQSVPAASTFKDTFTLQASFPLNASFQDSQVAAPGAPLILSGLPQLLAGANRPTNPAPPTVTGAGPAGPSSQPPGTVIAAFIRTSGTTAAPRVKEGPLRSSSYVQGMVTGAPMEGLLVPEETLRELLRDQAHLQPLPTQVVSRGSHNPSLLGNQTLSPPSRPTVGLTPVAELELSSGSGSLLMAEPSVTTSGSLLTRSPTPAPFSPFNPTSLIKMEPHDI
Outline: as §1

ELK4 = target: T3, ELK4 (Homo sapiens, UniProt P28324-2 1-405); conditions: protein: recombinant; tags: N-terminal GST; dsDNA, one strand shown
T3 sequence: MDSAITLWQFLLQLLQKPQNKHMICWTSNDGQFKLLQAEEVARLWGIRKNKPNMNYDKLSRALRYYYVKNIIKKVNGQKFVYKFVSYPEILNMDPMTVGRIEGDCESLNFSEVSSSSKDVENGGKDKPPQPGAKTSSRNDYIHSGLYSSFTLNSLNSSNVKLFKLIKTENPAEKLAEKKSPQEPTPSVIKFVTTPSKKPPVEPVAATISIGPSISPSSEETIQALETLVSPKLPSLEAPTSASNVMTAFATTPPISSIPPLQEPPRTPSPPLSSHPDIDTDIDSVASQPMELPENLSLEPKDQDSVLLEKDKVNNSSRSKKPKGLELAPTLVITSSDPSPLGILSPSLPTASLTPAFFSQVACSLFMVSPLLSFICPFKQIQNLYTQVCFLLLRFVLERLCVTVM
Outline: as §1

ETV2 = target: T4, ETV2 (Homo sapiens, UniProt O00321 1-342); conditions: protein: recombinant; tags: N-terminal GST; dsDNA, one strand shown
T4 sequence: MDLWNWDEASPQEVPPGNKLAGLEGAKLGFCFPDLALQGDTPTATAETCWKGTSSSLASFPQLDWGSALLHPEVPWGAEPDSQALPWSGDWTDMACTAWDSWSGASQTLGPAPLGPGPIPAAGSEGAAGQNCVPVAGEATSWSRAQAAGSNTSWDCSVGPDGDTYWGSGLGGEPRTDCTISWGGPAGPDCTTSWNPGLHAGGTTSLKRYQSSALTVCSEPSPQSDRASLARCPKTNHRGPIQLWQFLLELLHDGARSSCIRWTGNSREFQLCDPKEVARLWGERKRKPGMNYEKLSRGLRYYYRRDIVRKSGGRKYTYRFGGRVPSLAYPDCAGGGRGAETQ
Outline: as §1

ELF3 = target: T5, ELF3 (Homo sapiens, UniProt P78545 1-371); conditions: protein: recombinant; tags: N-terminal GST; dsDNA, one strand shown
T5 sequence: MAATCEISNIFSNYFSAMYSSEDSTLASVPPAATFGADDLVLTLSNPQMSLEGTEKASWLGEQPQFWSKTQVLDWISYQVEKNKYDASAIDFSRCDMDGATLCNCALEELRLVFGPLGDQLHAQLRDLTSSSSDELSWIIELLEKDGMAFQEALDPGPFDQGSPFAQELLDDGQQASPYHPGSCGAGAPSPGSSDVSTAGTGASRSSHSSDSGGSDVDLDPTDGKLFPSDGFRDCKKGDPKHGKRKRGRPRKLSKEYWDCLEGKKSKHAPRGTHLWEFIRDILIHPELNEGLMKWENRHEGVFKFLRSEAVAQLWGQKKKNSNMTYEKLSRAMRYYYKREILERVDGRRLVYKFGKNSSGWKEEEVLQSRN
Outline: as §1

ETV1 = ETV1 (Homo sapiens, UniProt P50549 1-477); conditions: protein: recombinant; tags: N-terminal GST; dsDNA, one strand shown
Sequence of ETV1 (P50549 whole entry): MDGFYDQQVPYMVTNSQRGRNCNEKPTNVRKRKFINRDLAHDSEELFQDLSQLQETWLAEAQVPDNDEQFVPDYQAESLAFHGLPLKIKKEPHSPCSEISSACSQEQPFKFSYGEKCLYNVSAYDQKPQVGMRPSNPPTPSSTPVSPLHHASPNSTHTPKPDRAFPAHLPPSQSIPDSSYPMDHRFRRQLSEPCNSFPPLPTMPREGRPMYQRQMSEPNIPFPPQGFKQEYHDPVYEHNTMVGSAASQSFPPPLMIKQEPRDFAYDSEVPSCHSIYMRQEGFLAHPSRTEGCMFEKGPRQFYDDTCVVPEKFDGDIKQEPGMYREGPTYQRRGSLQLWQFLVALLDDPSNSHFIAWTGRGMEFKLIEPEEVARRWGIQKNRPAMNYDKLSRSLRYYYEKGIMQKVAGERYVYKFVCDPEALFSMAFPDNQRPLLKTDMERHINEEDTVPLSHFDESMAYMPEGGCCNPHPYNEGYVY
Outline: as §1

CACGCG
binding signal (FEV): 1.16 fold enrichment (6-mer frequency, TF over GST control)
binding signal (ETV5): 1.04 fold enrichment (6-mer frequency, TF over GST control)
binding signal (HSF1): 1.1 fold enrichment (6-mer frequency, TF over GST control)
binding signal (SPIC): 1.29 fold enrichment (6-mer frequency, TF over GST control)
binding signal (ELF4): 1.2 fold enrichment (6-mer frequency, TF over GST control)
binding signal (ELK4): 1.24 fold enrichment (6-mer frequency, TF over GST control)
binding signal (ETV2): 1.18 fold enrichment (6-mer frequency, TF over GST control)
binding signal (ELF3): 1.08 fold enrichment (6-mer frequency, TF over GST control)
binding signal (ETV1): 1.09 fold enrichment (6-mer frequency, TF over GST control)
